# Unmarked numbers belong to inactive results.
# Compound: C#CCNC(=O)CCSSCCC(=O)NCCc1ccc(C=O)c(C=O)c1
# Test: lysine labeling ratio R10:1 (500 µM / 50 µM probe), SILAC-ABPP in living cells; higher = lower intrinsic lysine reactivity toward the probe, active = 2 or less
# Conditions: HeLa; probe concentrations 500 vs 50 µM
# Method in brief: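 Living SILAC light and heavy HeLa cells in PBS at room temperature were treated with an alkyne-tagged, disulfide-linked lysine probe at 50 µM or 500 µM, with forward and reverse label swaps. The mixed lysates were clicked to biotin-azide, digested with trypsin, captured on neutravidin, released with DTT, alkylated and run by LC-MS/MS on a TIMS-TOF Pro. R for each lysine is the filtered median high-probe/low-probe MS1 peptide ratio, taken again as the median over forward and reverse replicates. Any value above 20 is set to 20.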
# UniProt P16422, sequence (P16422 whole entry): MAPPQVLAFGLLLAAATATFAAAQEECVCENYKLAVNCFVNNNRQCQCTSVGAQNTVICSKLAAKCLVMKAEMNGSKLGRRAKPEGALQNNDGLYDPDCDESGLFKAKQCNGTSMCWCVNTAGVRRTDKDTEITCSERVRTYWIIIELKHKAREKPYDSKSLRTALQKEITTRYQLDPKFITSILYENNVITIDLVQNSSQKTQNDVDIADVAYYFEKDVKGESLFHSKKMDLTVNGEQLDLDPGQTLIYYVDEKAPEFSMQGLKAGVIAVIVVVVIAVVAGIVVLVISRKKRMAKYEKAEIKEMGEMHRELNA
# UniProt P50897, sequence (P50897 whole entry): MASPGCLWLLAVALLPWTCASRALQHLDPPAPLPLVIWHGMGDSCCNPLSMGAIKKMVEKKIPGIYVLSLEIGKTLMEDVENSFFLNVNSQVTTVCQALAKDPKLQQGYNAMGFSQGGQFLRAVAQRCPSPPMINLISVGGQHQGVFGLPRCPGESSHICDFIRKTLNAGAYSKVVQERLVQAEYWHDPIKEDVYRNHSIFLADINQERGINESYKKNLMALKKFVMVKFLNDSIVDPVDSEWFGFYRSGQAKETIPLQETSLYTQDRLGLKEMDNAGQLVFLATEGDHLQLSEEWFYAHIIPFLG
# UniProt P52803, sequence (P52803 whole entry): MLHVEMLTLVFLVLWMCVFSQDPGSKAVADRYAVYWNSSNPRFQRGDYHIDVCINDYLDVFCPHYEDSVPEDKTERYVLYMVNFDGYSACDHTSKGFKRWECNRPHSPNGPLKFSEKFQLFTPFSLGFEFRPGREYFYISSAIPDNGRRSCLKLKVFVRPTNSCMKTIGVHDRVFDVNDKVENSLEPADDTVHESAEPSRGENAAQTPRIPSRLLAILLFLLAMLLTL
# UniProt Q14126, sequence (Q14126 whole entry): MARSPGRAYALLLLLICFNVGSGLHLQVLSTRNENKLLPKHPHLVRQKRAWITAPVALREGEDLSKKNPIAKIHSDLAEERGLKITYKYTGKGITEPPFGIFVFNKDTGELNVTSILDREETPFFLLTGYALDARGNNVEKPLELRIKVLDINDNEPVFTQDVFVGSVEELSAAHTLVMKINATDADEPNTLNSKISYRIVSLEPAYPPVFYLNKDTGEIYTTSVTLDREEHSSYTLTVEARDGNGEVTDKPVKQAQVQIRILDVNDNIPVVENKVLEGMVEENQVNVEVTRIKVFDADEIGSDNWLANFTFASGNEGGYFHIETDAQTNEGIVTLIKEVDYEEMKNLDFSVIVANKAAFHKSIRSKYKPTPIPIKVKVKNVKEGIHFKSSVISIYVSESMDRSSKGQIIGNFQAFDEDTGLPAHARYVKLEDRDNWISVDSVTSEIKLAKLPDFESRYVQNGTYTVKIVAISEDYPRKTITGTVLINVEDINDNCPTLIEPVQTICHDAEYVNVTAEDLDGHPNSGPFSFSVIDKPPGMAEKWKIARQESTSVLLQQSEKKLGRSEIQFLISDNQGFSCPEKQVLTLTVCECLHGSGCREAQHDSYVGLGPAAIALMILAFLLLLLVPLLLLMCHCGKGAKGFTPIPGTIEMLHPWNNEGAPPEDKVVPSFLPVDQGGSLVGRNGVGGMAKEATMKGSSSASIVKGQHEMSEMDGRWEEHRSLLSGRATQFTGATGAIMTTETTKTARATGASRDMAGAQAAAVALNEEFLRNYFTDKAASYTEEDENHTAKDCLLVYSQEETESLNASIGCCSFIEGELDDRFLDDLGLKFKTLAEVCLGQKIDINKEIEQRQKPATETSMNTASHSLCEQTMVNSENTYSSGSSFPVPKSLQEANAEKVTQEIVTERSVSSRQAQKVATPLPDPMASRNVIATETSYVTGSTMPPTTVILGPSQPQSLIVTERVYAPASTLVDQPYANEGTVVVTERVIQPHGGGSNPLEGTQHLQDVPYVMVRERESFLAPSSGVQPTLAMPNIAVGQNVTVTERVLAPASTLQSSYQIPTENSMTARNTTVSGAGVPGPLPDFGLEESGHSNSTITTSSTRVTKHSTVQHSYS
# UniProt P25705, sequence (P25705 whole entry): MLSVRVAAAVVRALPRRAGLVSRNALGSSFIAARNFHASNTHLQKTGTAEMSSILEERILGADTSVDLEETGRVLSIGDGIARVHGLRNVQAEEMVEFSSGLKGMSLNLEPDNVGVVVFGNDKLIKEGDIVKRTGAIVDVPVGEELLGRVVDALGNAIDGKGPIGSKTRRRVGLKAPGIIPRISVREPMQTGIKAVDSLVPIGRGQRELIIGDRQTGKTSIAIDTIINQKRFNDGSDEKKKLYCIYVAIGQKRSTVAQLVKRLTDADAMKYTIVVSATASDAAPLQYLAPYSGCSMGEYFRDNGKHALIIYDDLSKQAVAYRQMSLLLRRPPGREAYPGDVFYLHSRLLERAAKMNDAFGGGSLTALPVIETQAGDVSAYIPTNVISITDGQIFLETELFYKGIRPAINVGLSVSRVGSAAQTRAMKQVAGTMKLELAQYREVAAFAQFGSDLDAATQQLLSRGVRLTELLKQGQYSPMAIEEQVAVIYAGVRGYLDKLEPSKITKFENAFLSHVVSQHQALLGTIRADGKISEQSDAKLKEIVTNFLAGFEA
row,Target,lysine labeling ratio R10:1
1,UniProt P52803 (lysine site: K166),0.58 (active)
2,DSG2 (lysine site: K430) (UniProt Q14126),6.01
3,UniProt P25705 (lysine site: K161),3.49
4,PPT1 (lysine site: K191) (UniProt P50897),1.31 (active)
5,UniProt P62851 (lysine site: K114),2.69
6,EPCAM (lysine site: K155) (UniProt P16422),2.33

# Reference: the supplement of paper PMC11001985
